Values joined by “and” are separate entries in the source; they are usually repeats but may differ in a detail not shown here. Identical values can stand only once. Records with an inconclusive call do not appear. Active and inactive are the calls of the source. Unless noted, the call rests on the fitted dose curve; in most records, active means well fitted curve in the direction sought with a large enough effect in the repeat runs; inconclusive means weak or mixed curves; inactive means no such curve, though single readings can be large; an effect the other way counts as inactive or inconclusive.

This note sets out measurements from PubChem BioAssay (Tox21).

Experiment [1] can be described thus: qHTS assay for small molecules that induce genotoxicity in human embryonic kidney cells expressing luciferase-tagged ATAD5 (AID 651632). Further: nearly all actives have a fitted effect of over 15% in size. The essentials: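 A rise in luciferase signal from ATAD5-tagged HEK293T cells marks genetic stress. Cells were exposed to compounds for 16 hr at 37C, 5% CO2, then luciferase was quantified after a 30 min room-temperature incubation with Amplite.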

Experiment [2] can be described thus: qHTS assay for small molecule agonists of the p53 signaling pathway - cell viability (AID 651633; calls by dose curve; further: nearly all actives have a fitted effect of over 30% in size; further: potency means the concentration at half of the fitted maximal effect). In outline: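 Viability counter-read: CellTiter-Glo luminescence (30 min, room temperature) in the same p53RE-bla plates. These plates had been exposed to compounds for 16 h at 37 C.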
Experiment [3] can be described thus: qHTS assay for small molecule disruptors of the mitochondrial membrane potential - cell viability (AID 720634; calls by dose curve; further: nearly all actives have a fitted effect of over 20% in size; further: potency means the concentration at half of the fitted maximal effect). In outline: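 Cytotoxicity was quantified from ATP content by CellTiter-Glo luminescence in the same wells as the MMP dye read-out. HepG2 (2,000 cells/well) were plated overnight and exposed to compounds for 1 hr at 37 C.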
Experiment [4] is described as follows: qHTS assay for small molecule disruptors of the mitochondrial membrane potential (AID 720635). Further: potency means the concentration at half of the fitted maximal effect. In outline:
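Mitochondrial membrane potential tracked with Mito-MPS dye, red aggregates (ex 540/em 590 nm) against green monomers (ex 490/em 535 nm). Compound treatment 1 hr at 37C, dye 30 min in HepG2.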

The nature of experiment [5]: qHTS assay to test for compound auto fluorescence at 590 nm (red) in HepG2 cells (AID 720674). The essentials:
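We screened compounds on adherent HepG2 cells, incubating them for an hour at 37 C in 5% CO2 before reading emission at 590 nm under 540 nm excitation; values reflect equivalence to Rose Bengal sodium fluorescence.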
Background: In qHTS, concentration-response curves come from the screen itself.

Experiment [6] in a line: qHTS assay to test for compound auto fluorescence at 535 nm (green) in HepG2 cells (AID 720675).
The nature of experiment [7]: qHTS assay to test for compound auto fluorescence at 460 nm (blue) in HEK293 cells (AID 720678). In outline:
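Cells were seeded and left to adhere for 4-5 hr at 37C. Compounds were then pin-transferred. After an overnight incubation at 37C under 5% CO2, intrinsic fluorescence at 405/460 nm was measured and referenced to triamterene.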

Experiment [8] is described as follows: qHTS assay to test for compound auto fluorescence at 590 nm (red) in HEK293 cells (AID 720679). In outline:
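Each well held 2,000 HEK293 cells in medium containing 10% dialyzed FBS. Following 4-5 hr attachment at 37C, 23 nL test compound or DMSO was added; plates sat overnight, and red fluorescence (540/590nm) was recorded.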

Experiment [9] can be described thus: qHTS assay to test for compound auto fluorescence at 535 nm (green) in HEK293 cells (AID 720680).
Experiment [10] can be described thus: qHTS assay to test for compound auto fluorescence at 460 nm (blue) in HEK293 cell free culture (AID 720681). In outline:
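Blue fluorescence (Ex 405/Em 460 nm, triamterene-equivalent) was read immediately after pin transfer of compound or DMSO into medium (DMEM, 10% FBS) without cells.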

The nature of experiment [11]: qHTS assay to test for compound auto fluorescence at 535 nm (green) in HEK293 cell free culture (AID 720682). The essentials: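 Cell-free medium (DMEM, 10% FBS) receives compound or DMSO by pintool. Plate read directly at Ex 485/Em 535 nm. Signal converted to fluorescein equivalency.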
Experiment [12] can be described thus: qHTS assay to test for compound auto fluorescence at 590 nm (red) in HEK293 cell free culture (AID 720683). The essentials: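 Red-channel autofluorescence of compounds in culture medium (DMEM, 10% FBS), no cells, measured at 540/590 nm. Rose Bengal sodium is the reference fluorophore for equivalence.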
The nature of experiment [13]: qHTS assay to test for compound auto fluorescence at 590 nm (red) in HepG2 cell free culture (AID 720684). In outline: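 Cell-free; medium MEM + 10% FBS; compound or DMSO added by pintool; read Ex 540/Em 590 nm; Rose Bengal sodium as red reference fluorophore.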
Experiment [14] can be described thus: qHTS assay to test for compound auto fluorescence at 460 nm (blue) in HepG2 cell free culture (AID 720685). In outline: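 Cell-free plates of MEM plus 10% FBS received 23 nL compound or DMSO vehicle; blue-channel (405/460 nm) intensity scored against triamterene as reference fluorophore.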
Experiment [15] in a line: qHTS assay to test for compound auto fluorescence at 535 nm (green) in HepG2 cell free culture (AID 720686).
Experiment [16] is described as follows: qHTS assay to test for compound auto fluorescence at 460 nm (blue) in HepG2 cells (AID 720687). The essentials:
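Blue-channel autofluorescence (Ex/Em 405/460 nm, triamterene-equivalent) was measured after 1 hr compound exposure at 37 C, 5% CO2. Cells were HepG2, plated overnight at 37 C in MEM plus 10% FBS.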

In experiment [17] the target is Glucocorticoid receptor (Homo sapiens) (UniProt P04150). The experiment in a line: qHTS assay to identify small molecule agonists of the glucocorticoid receptor (GR) signaling pathway (AID 720691; active means well fitted activation curve with a large enough effect in the signal ratio in the repeat runs, not every such curve was filed as active; the % refers to the signal ratio; further: potency means the concentration at half of the fitted maximal effect). In outline:
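Agonist-mode qHTS in HeLa cells stably expressing a glucocorticoid-response-element beta-lactamase reporter. Fluorescence intensity read with FRET substrate (2 h, room temperature) after 18 h compound treatment at 37 C.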

The nature of experiment [18]: qHTS assay for small molecules that induce genotoxicity in human embryonic kidney cells expressing luciferase-tagged ATAD5 - cell viability (AID 651634; calls by dose curve; further: nearly all actives have a fitted effect of over 25% in size). In outline: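 Cytotoxicity counter-readout: after 15.5 hr compound treatment at 37C, live-cell protease activity in ATAD5-luciferase HEK293T cells measured by CellTiter-Fluor fluorescence, 30 min development at 37C.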

For experiment [19], the target named is Glucocorticoid receptor (Homo sapiens) (UniProt P04150). Briefly: qHTS assay to identify small molecule antagonists of the glucocorticoid receptor (GR) signaling pathway (AID 720692; active means well fitted inhibition curve with a large enough effect in the signal ratio in the repeat runs, not every such curve was filed as active; the % refers to the signal ratio). In outline:
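Inhibition of dexamethasone-driven (5 nM final) beta-lactamase expression was measured in GRE-reporter HeLa cells over 18 h at 37C. Fluorescence was read after 2 h with the B/G FRET substrate at room temperature.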

Experiment [20] in a line: qHTS assay for small molecule agonists of the p53 signaling pathway (AID 651631; calls by dose curve; further: nearly all actives have a fitted effect of over 15% in size). In outline: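 p53RE-bla HCT-116 cells; compounds 16 h, 37 °C; LiveBLAzer B/G FRET substrate 2 h RT; fluorescence intensity read-out, qHTS format.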

Glucocorticoid receptor (Homo sapiens), sequence (P04150 whole entry, looked up): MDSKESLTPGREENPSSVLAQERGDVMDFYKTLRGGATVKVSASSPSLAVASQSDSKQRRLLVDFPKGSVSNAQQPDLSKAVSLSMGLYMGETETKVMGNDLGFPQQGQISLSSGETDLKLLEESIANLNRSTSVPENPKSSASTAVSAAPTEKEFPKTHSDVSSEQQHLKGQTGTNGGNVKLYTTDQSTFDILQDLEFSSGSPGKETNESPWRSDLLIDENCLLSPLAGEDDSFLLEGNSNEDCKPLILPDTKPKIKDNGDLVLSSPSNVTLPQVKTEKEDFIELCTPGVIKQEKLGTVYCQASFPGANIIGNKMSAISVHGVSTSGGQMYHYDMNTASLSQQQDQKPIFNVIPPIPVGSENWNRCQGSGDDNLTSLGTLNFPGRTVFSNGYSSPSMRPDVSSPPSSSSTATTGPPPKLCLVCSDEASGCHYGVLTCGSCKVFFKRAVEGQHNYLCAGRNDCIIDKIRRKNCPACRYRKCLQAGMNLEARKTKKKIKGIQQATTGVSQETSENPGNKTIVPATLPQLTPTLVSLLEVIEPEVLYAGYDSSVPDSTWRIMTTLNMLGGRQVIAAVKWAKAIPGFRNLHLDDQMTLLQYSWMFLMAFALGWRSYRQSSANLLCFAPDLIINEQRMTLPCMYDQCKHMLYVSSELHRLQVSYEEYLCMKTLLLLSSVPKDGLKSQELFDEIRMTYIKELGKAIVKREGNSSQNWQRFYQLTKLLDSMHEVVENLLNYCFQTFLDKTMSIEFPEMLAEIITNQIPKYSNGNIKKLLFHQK

For the compound `C1COC(NC(C2CC2)C2CC2)=N1`, the Potency entry in experiment [1], in experiment [2], in experiment [3], in experiment [4], in experiment [6] and in [7] was “inactive” in each case. For the same compound, the Potency entry in experiment [9], in experiment [10], in experiment [11], in experiment [14], in [15] and in experiment [16] was “inactive” in each case. The result in experiment [5], in experiment [8], in experiment [12] and in experiment [13] was inactive.

Turning to `CC(=O)O[C@]1(C(C)=O)CC[C@H]2[C@@H]3C[C@H](C)C4=CC(=O)CC[C@]4(C)[C@H]3CC[C@@]21C`, the Potency result in [1], in [2], in experiment [3], in [6], in experiment [7] and in [9] was “inactive” throughout. Besides, the Potency result in experiment [10], in experiment [11], in [14], in [15] and in experiment [16] was “inactive” each time. Also, the compound was classed as inactive in experiment [5], in experiment [8], in experiment [12] and in experiment [13]. The Potency in experiment [17] was 37.9 nM (active) and 21.9 nM (active).

With `Oc1ccc(Cl)cc1Cc1cc(Cl)ccc1O`, the Potency result in experiment [1], in experiment [18], in experiment [6], in [7], in experiment [10] and in experiment [11] was “inactive” in each case. Moreover, the Potency entry in [14], in experiment [15] and in experiment [16] was “inactive” throughout. Also, the Potency was 18.8 µM (active) and 55.5 µM (active) and 43.3 µM (active) in [2]; 6.68 µM (active) and 221 nM (active) in experiment [3]; 1.88 µM (active) and 1.24 µM (active) and 1.22 µM (active) in [4]. Besides, the compound was classed as inactive in experiment [5], in experiment [8] and in [13].

Regarding `N[C@@H]1CONC1=O`, the Potency result in [1], in experiment [2], in [18], in experiment [3], in experiment [4] and in experiment [6] was “inactive” throughout. Also, the Potency entry in [7], in experiment [10], in experiment [11], in experiment [14], in experiment [15] and in experiment [16] was “inactive” throughout. For the same compound, the Potency entry in experiment [17] was “inactive”. The compound was called inactive in experiment [5], in experiment [8], in experiment [12] and in experiment [13].

As to `CCC(=O)/C=C/C1C(C)=CCCC1(C)C` (configuration not stated), the Potency entry in [1], in experiment [2], in experiment [3], in [6], in [7] and in experiment [9] was “inactive” each time. The Potency result in experiment [11], in experiment [14], in [15], in [16], in experiment [17] and in [19] was “inactive” throughout. For the same compound, the Potency in experiment [4] is 27.3 µM (active). For the same compound, the result in experiment [5], in experiment [8] and in [13] was inactive.

`O=C(O)CP(=O)(O)O`: the Potency entry in experiment [20], in experiment [1], in [3], in [4], in [6] and in experiment [7] was “inactive” throughout. Besides, the Potency entry in experiment [11], in [14], in experiment [15], in experiment [16], in [17] and in experiment [19] was “inactive” throughout. The result in experiment [5], in experiment [8], in experiment [12] and in [13] was inactive.

For `CC(C)(c1ccccc1)c1ccc(Nc2ccc(C(C)(C)c3ccccc3)cc2)cc1`, the Potency result in experiment [1], in experiment [2], in [18], in [3], in experiment [6] and in experiment [7] was “inactive” throughout. The Potency result in experiment [9], in [11], in [14], in [15] and in experiment [16] was “inactive” each time. Moreover, in experiment [4], the Potency was 21.7 µM (active) and 27.3 µM (active). Besides, the result in experiment [5], in experiment [8], in [12] and in experiment [13] was inactive.
